Results filed as inconclusive are left out. Unmarked numbers belong to inactive results. Calls of active or inactive are those of the source. Calls come from the whole dose curve; as a rule, active = well fitted activation curve with a large enough effect in the signal ratio in the repeat runs (not every such curve was filed as active); inconclusive = weak or mixed curves, or effect the other way; inactive = flat fitted curve, though single readings scatter; the % refers to the signal ratio.
Test: qHTS assay to identify small molecule agonists of the endoplasmic reticulum stress response signaling pathway (AID 1159516)
Conditions: ESRE-bla HeLa, ER stress beta-lactamase reporter, 5 h; series mostly up to 61 µM
Text: National Center for Advancing Translational Sciences [NCATS]
NIH Chemical Genomics Center [NCGC]
U.S. Environmental Protection Agency [EPA]
National Institutes of Environmental Health Sciences [NIEHS]
National Toxicology Program [NTP]
U.S. Food and Drug Administration [FDA]
Endoplasmic Reticulum (ER) plays an important role in cellular signaling, protein folding/maturation, stress response, lipid biosynthesis, calcium storage and release etc. Under stress conditions, proteins in ER misfold or unfold, and leading to the expression of ER stress responsive genes. ER stress has been associated with a variety of pathophysiological conditions such as cancer, inflammation, neurodegenerative diseases, diabetes, ischemic heart disease etc. To identify the compounds that induce ER stress response, an ER stress reporter cell line, CellSensor ESRE-bla HeLa (Life Technologies, Carlsbad, CA) containing a beta-lactamase reporter gene under control of the Endoplasmic reticulum Stress Response Element (ESRE) was used to screen Tox21 10K compound library.
Tox21 Assay Protocol Summary:
ESRE-bla HeLa cells were dispensed at 1,500 cells/6 uL of assay medium per well into black wall/clear-bottom 1536-well plates using a Multidrop Combi (ThermoFisher Scientific, Waltham, MA) dispenser. After the assay plates were incubated at 37 C and 5% CO2 for an overnight, 23 nL of compounds dissolved in DMSO, positive controls or DMSO only was transferred to the assay plate by a Pintool station (Kalypsys, San Diego, CA). The assay plates were incubated at 37 C and 5% CO2 for 5 hr. One uL of LiveBLAzer B/G FRET substrate (Life Technologies) was added using a Flying Reagent Dispenser (Aurora Discovery, San Diego, CA) and the plates were incubated at room temperature for 2 hr. Fluorescence intensity (405 nm excitation, 460 nm and 530 nm emissions) was measured using an Envision plate reader (PerkinElmer, Shelton, CT).
% is set by controls: 0 for no effect and ±100 for the full control effect.

| Structure (SMILES) | outcome | activation |
| --- | --- | --- |
| CC1(O)CSC(C)(O)CS1 (stereo not given) | inactive |  |
| CC(CNC1CCCCC1)OC(=O)c1ccccc1 (stereo not given) | inactive |  |
| CC(C)(C)C1CCCCC1=O (stereo not given) | inactive |  |
| Cc1ccc(C=O)s1 | inactive |  |
| C[C@]12CCC(=O)C=C1CC[C@@H]1[C@@H]2CC[C@@]2(C)[C@H]1CC[C@]2(O)C(=O)CO | inactive |  |
| CCc1cc2cc(OC)c(OC)cc2c(Cc2ccccc2)n1 | inactive |  |
| CC/C=C\CCOC(=O)CCCCC | inactive |  |
| CN(CCCN1c2ccccc2CCc2ccccc21)CC(=O)c1ccc(Cl)cc1 | inactive |  |
| NS(=O)(=O)c1cc(-c2nn[nH]n2)c(NCc2cccs2)cc1Cl | inactive |  |
| CC1=CC(=O)CC(C)(C)C1=O | inactive |  |
| CCCCCCCCc1ccc(S(=O)(=O)O)cc1 | inactive |  |
| CCOC(=O)COc1ccc2c(c1)CC(NCC(O)c1cccc(Cl)c1)CC2 (stereo not given) | inactive |  |
| CCCCOc1cc(C(=O)NCCN(CC)CC)c2ccccc2n1 | inactive |  |
| CCOC(=O)C(Br)c1ccccc1 (stereo not given) | inactive |  |
| CCCCCCCCCCCCOCCOS(=O)(=O)O | inactive |  |
| Cc1cc2c(s1)Nc1ccccc1N=C2N1CCN(C)CC1 | inactive |  |
| CCCCCOc1ccc(C2SC(=O)NC2=O)cc1OCC (stereo not given) | inactive |  |
| CC(=O)Nc1ccc(C)c(Cl)c1 | inactive |  |
| CC(=O)N(CC(O)CN(C(C)=O)c1c(I)c(C(=O)NCC(O)CO)c(I)c(C(=O)NCC(O)CO)c1I)c1c(I)c(C(=O)NCC(O)CO)c(I)c(C(=O)NCC(O)CO)c1I (stereo not given) | inactive |  |
| Cc1ccc([N+](=O)[O-])cc1Cl | inactive |  |

| Structure (SMILES) | outcome | activation |
| --- | --- | --- |
| C[C@@H]1CN(c2c(F)c(F)c3c(=O)c(C(=O)O)cn(C4CC4)c3c2F)C[C@H](C)N1 | inactive |  |
| CC(C)NC[C@@H](O)COc1cccc2ccccc12 | inactive |  |
| C1CCOC1 | inactive |  |
| OCc1c2ccccc2cc2ccccc12 | inactive |  |
| CCCOc1ccc2c(c1)CC[C@@H]1[C@@H]2CC[C@]2(C)C(OC)CC[C@@H]12 (stereo not given in full) | inactive |  |
| CN1CCN(c2c(F)cc3c(=O)c(C(=O)O)cn4c3c2SCC4)CC1 | inactive |  |
| CCCCCCCCOC(=O)CCCCCCCCC(=O)OCCCCCCCC | inactive |  |
| NC(Cc1ccc(F)cc1)C(=O)O (stereo not given) |  | -3.08% [at 6.95 µM] |
| N#Cc1ccc(C(c2ccc(C#N)cc2)n2cncn2)cc1 | inactive |  |
| ICCc1ccccc1 | inactive |  |
| CCOC(=O)c1cc(=O)c2c(OCC(COc3cccc4oc(C(=O)OCC)cc(=O)c34)OC(=O)[C@@H](N)CCCCN)cccc2o1 | inactive |  |
| N#CSCC(=O)O | inactive |  |
| O=C1CCC(C2CCCCC2)CC1 | inactive |  |
| CCOc1ccc2nc(N)sc2c1 | inactive |  |
| CCN(CC)CCNC(=O)COc1ccc(Cl)cc1 | inactive |  |
| CC(C)S | inactive |  |
| CC(=O)OC(C)OC(C)=O | inactive |  |
| CCCCNCCCC | inactive |  |
| O=C(Cl)c1cccc([N+](=O)[O-])c1 | inactive |  |
| CCN(CC)CC1CCCCN1CC(=O)N1c2ccccc2C(=O)Nc2cccnc21 (stereo not given) | inactive |  |

— PubChem BioAssay (Tox21)
